NTMT1 inh = blocks human N-terminal methyltransferase 1 activity. Potency, µM (highest dose often 114 µM), for inactives: top-dose activity change, negative = inhibition, usual class: inhibitors. actives 2.5% (n = 59,000). NTMT1 MTase-Glo SAH luminescence, purified enzyme. AID 1645870. Q9BV86;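 also: potency is read from the fitted curve at half-maximal effect; plate controls were DMSO vehicle for no effect and no enzyme for full effect; nearly all actives have a fitted effect of over 65% in size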
HTT prom inh = inhibits huntingtin promoter activity; HEK293 HTT promoter firefly luciferase reporter, 24 h; Potency, µM (highest dose often 57.5 µM), for the others: top-dose activity change, negative = inhibition, most hits filed as inhibitors; actives 0.93% (n = 48,000); AID 1508623; also: potency is read from the fitted curve at half-maximal effect; nearly all actives have a fitted effect of over 50% in size
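HEK293 luciferase promoter-reporter cells (2,500/well) plated 24 h, then compounds added at up to 57.5 uM final for 24 h at 37 °C. Firefly luminescence by Dual-Glo, normalized to vehicle (0%) and zero RLU (-100%).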
DRV1 agonist = activates human resolvin D1 receptor GPR32 | CHO-K1 GPR32 beta-arrestin PathHunter luminescence, 90 min; zero percent set by DMSO-only wells | O75388 | activation, % at 76.9 µM | AID 1346428 | actives 2.5% (n = 48,000);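 active = activation of at least 60% and not above a set upper limit, about 1 call in 100 departs from these limits; inconclusive = activation of 40% to 60%, or above that upper limit; inactive = activation under 40%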; also: 0% is about no effect
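Beta-arrestin recruitment read-out: luminescence from complemented beta-Gal in CHO-K1 GPR32 PathHunter cells, measured 1 h after detection reagent at ambient temperature following 90 min compound exposure at 37 °C; DMSO served as basal (EC0) control.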
HTT-AS act = activators of huntingtin-antisense promoter activity; HEK293 HTT-AS promoter firefly luciferase reporter, 24 h; response scale: percent change from vehicle, -100% = no light; Potency, µM (doses to about 57.5 µM), inactives show at the top dose activity change, positive = activation, actives largely listed as activators; actives 0.24% (n = 48,000); also: potency is read from the fitted curve at half-maximal effect; nearly all actives have a fitted effect of over 55% in size
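HEK293 luciferase promoter-reporter cells (2,500/well) plated 24 h, then compounds added at up to 57.5 uM final for 24 h at 37 °C. Firefly luminescence by Dual-Glo, normalized to vehicle (0%) and zero RLU (-100%).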
FH mod = Identification of activators of human fumarate hydratase by quantitative high-throughput screening | Fumarate hydratase, mitochondrial (Homo sapiens), P07954 | FH coupled MDH/diaphorase resazurin fluorescence, 15 min | Potency, µM (titrated, usually from 79.9 µM), without a hit: at the highest dose activity change, negative = inhibition, most hits filed as inhibitors | actives 0.22% (n = 54,000); also: potency is read from the fitted curve at half-maximal effect; % is scaled to controls: 0 for no effect and ±100 for the full control effect; the screen sought activators but most active calls are inhibition curves; nearly all actives have a fitted effect of over 45% in size
Target sequence (P07954 whole entry, looked up): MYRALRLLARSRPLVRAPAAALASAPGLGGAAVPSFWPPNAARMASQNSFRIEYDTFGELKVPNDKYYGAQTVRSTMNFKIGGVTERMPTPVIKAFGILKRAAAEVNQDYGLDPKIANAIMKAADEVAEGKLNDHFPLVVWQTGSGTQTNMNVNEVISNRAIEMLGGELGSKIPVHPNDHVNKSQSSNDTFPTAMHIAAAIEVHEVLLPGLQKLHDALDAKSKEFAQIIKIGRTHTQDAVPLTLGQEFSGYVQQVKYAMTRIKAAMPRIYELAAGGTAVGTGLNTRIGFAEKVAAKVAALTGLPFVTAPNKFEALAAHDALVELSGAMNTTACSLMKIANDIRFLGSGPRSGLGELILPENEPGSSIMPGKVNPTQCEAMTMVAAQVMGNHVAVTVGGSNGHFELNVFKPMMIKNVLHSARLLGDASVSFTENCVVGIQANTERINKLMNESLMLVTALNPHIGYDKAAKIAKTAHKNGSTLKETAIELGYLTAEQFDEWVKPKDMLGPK
DYRK1A inh-1 = blocks recombinant human DYRK1A kinase activity; Potency, µM (doses to about 76.9 µM), without a hit: top-dose activity change, negative = inhibition, most hits filed as inhibitors; actives 80% (n = 100); shares compounds with NTMT1 inh; recombinant DYRK1A, Kinase-Glo ATP depletion luminescence
CLK4 inh-1 = CLK4 kinase inhibition, SAR round 2. shares compounds with NTMT1 inh. recombinant Clk4, Kinase-Glo ATP luminescence, 4.5 h. Potency, µM (highest dose often 76.9 µM), for the others: top-dose activity, negative = inhibition, hits mostly inhibitors. actives 90% (n = 90). AID 493204
CLK4 inh-2 = inhibitors of human CLK4 kinase, SAR round 2 | shares compounds with NTMT1 inh | Reaction Biology kinase assay, 10 uM ATP | Potency, µM, actives largely listed as inhibitors | actives 100% (n = 65); calls by dose curve
DYRK1A inh-2 = inhibitors of human DYRK1A kinase | shares compounds with NTMT1 inh | Reaction Biology kinase assay, 10 uM ATP | Potency, µM, most hits filed as inhibitors | actives 90% (n = 65);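 active = compounds that showed inhibition of Dyrk1a and received a fitted potency; inactive = compounds that showed no inhibition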
CLK2 RBC = inhibitors of human CLK2 kinase | shares compounds with NTMT1 inh | Reaction Biology kinase assay, 10 uM ATP | Potency, µM, hits mostly inhibitors | actives 90% (n = 65);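 active = compound that inhibits Clk2 kinase in the dose series, with an IC50 potency reported; inactive = no inhibition seen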
CLK3 inh = CLK3 kinase inhibition | shares compounds with NTMT1 inh | recombinant CLK3 kinase assay, 10 uM ATP | Potency, µM, actives largely listed as inhibitors | actives 40% (n = 65) | AID 504428;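 active = compounds that inhibited Clk3 enough in the ten-dose series to give a half-maximal potency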
DYRK1B RBC = inhibitors of human Dyrk1b kinase. Recombinant Dyrk1b kinase assay, 10 uM ATP. Potency, µM, actives largely listed as inhibitors. actives 80% (n = 65). AID 504429. shares compounds with NTMT1 inh;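 active = compounds whose dose response shows an inhibitor phenotype against the kinase Dyrk1b; inactive = compounds showing no inhibitor phenotype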
CLK1 RBC = blocks human CLK1 kinase activity | shares compounds with NTMT1 inh | Potency, µM, hits mostly inhibitors | recombinant Clk1 kinase assay, 10 uM ATP | actives 90% (n = 65);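 active = compounds that block the splicing kinase Clk1 enough to give a fitted half-inhibition concentration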
Sfp qHTS opt = Sfp PPTase inhibition, chemistry optimization. actives 78% (n = 230). Potency, µM (doses to about 114 µM), inactives show top-dose activity change, negative = inhibition, actives largely listed as inhibitors. purified Sfp PPTase enzyme activity, qHTS. AID 540350. shares compounds with NTMT1 inh
Bsub HM489 growth = reduces growth of B. subtilis HM489 strain. Potency, µM (top dose mostly 114 µM), without a hit: top-dose activity change, negative = inhibition, hits mostly inhibitors. actives 50% (n = 220). B. subtilis HM489 (acpS-) growth, BacTiter-Glo, 5 h. shares compounds with NTMT1 inh. AID 540353
Sfp PPTase gel = inhibitors of Bacillus subtilis Sfp PPTase, gel-based followup; AID 540355; purified Sfp PPTase, gel-based product detection; actives 54% (n = 220); shares compounds with NTMT1 inh; Potency, µM (titrated, usually from 250 µM), for the others: top-dose activity change, negative = inhibition, actives largely listed as inhibitors
Sfp inh SAR2 = inhibits B. subtilis Sfp PPTase in second SAR round; shares compounds with NTMT1 inh; purified Sfp enzyme, PPTase activity, qHTS; Potency, µM (top dose mostly 57.1 µM), for inactives: at the top dose activity change, negative = inhibition, usual class: inhibitors; actives 87% (n = 230); AID 602370
HSD17B4 inh = counter-screen for HPGD inhibitors: human HSD17B4 inhibition. purified HSD17B4, estradiol/NAD+, NADH fluorescence. Potency, µM (series often up to 57.1 µM), for inactives: at the top dose activity change, negative = inhibition, hits mostly inhibitors. shares compounds with NTMT1 inh. actives 10% (n = 230)
ALDH1A1 counter = inhibits human ALDH1A1, off-target for HPGD inhibitors; shares compounds with NTMT1 inh; recombinant ALDH1A1, NADH fluorescence, propionaldehyde/NAD+; Potency, µM (highest dose often 57.1 µM), for inactives: top-dose activity change, negative = inhibition, hits mostly inhibitors; actives 93% (n = 230); AID 743195
NNMT counter = blocks human NNMT methyltransferase | actives 10% (n = 120) | AID 1645878 | shares compounds with NTMT1 inh | NNMT MTase-Glo luminescence, SAH detection | Potency, µM (top dose mostly 57.1 µM), without a hit: top-dose activity, negative = inhibition, hits mostly inhibitors
Target sequence (P40261 whole entry, looked up): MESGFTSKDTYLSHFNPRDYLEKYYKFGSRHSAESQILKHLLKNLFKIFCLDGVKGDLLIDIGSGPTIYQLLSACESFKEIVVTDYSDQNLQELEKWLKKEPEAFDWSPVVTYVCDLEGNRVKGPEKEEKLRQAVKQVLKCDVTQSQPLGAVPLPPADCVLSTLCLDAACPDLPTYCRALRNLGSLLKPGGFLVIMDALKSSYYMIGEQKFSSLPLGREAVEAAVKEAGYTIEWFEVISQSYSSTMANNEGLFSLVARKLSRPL
The depositor's hits bear a star; ? = inconclusive; . = not tested or not shown; [ ] = dose if it differs, or a comment. An excerpt weighted towards active compounds, which were near 4.7% of everything screened. Unless noted, calls follow the shape of the dose curve; as a rule, active = well fitted curve in the direction sought with a large enough effect; inconclusive = small, poorly fitted or top-dose-only effect, or another doubt; inactive = no such curve, though single readings can be large; an effect the other way counts as inactive or inconclusive.

SMILES | NTMT1 inh | HTT prom inh | DRV1 agonist | HTT-AS act | FH mod | NNMT counter | others
NC(=O)c1cccc(-c2cnc3c(O)ccc(C(=O)O)c3c2)c1 | 12% | . | . | . | . | .
Cn1nnc2c(N3CCN(c4cccc(C(F)(F)F)c4)CC3)ncnc21 | 4% | ? | -4 | -22% | 6% | .
COc1cc(NC(=S)N2CCN(c3cccc(C(F)(F)F)c3)CC2)nc2ccccc12 | ? | . | . | . | . | . | Sfp qHTS opt=1.9µM*;Bsub HM489 growth=47µM*;Sfp PPTase gel=0.79µM*;Sfp inh SAR2=0.65µM*;HSD17B4 inh=-57%;ALDH1A1 counter=5.4µM*
c1csc(CCNc2ncnc3ccc(-c4ccc5c(c4)OCO5)cc23)c1 | ? | . | . | . | . | . | DYRK1A inh-1=0.065µM*
C=C1C(=O)O[C@@H]2C3=C(C)CCC[C@]3(C)CC[C@@]12O | 18%[57.5 µM] | . | . | . | -2% | .
CN1CCN(c2nn3c(=O)c4ccccc4nc3s2)CC1 | -19% | . | . | . | . | .
O=C(CN1C(=O)C2CCCCN2c2ccc(C(=O)N3CCCC3)cc21)NCc1ccccc1 (centres undefined) | 1% | -9% | -12 | -18% | -2% | .
OCc1ccnc(NC(=S)N2CCN(c3cccc(C(F)(F)F)c3)CC2)c1 | -1% | . | . | . | . | . | Sfp qHTS opt=59µM*;Bsub HM489 growth=53µM*;Sfp PPTase gel=37%;Sfp inh SAR2=32µM*;HSD17B4 inh=-21%;ALDH1A1 counter=24µM*
CCCOc1cccc(C(=O)Nc2cccc3cccnc23)c1 | 9% | -1% | -6 | 29% | -9% | .
CC(/C=C/C=C(\C)C(=O)O[C@@H]1O[C@H](CO[C@@H]2O[C@H](CO)[C@@H](O)[C@H](O)[C@H]2O)[C@@H](O)[C@H](O)[C@H]1O)=C\C=C\C=C(C)\C=C\C=C(/C)C(=O)O[C@@H]1C[C@](O)(C(=O)O)C[C@@H](O)[C@H]1OC(=O)/C=C/c1ccc(O)c(O)c1 | 5%[12.6 µM] | . | . | . | -20%[20.6 µM] | .
COc1ccc(N2CCN(C(=S)Nc3cc(C)ccn3)CC2)cc1 | 50µM* | . | . | . | . | . | Sfp qHTS opt=12µM*;Bsub HM489 growth=33µM*;Sfp PPTase gel=-33%;Sfp inh SAR2=10µM*;HSD17B4 inh=-6%;ALDH1A1 counter=6.8µM*
FC(F)(F)c1cccc(N2CCN(C(=S)Nc3cc4ccccc4cn3)CC2)c1 | . | . | . | . | . | . | Sfp qHTS opt=47µM*;Bsub HM489 growth=-1%;Sfp PPTase gel=16µM*;Sfp inh SAR2=13µM*;HSD17B4 inh=24µM*;ALDH1A1 counter=15µM*
Cc1[nH]c(/C=C2\C(=O)Nc3cc(-c4ccccc4)ccc32)c(C)c1CCC(=O)O | ? | . | . | . | -18% | 28%
CN(C)c1ccc(CNC(=O)Cn2ccc3cc(S(=O)(=O)N4CCCCCC4)ccc32)cc1 | ? | -28% | -13 | -14% | -5% | .
O=S(=O)(c1cccc(O)c1)N1CCN(S(=O)(=O)c2c(F)cccc2F)CC1 | -2%[57.5 µM] | . | . | . | . | .
CCOC(=O)c1c(-c2ccccc2)oc2ccc(N(C(C)=O)S(=O)(=O)c3ccc(CC)cc3)cc12 | -8% | ? | -11 | -22% | ? | .
Cc1ccc(-c2nc3ccccc3[nH]2)cc1NC(=O)COc1cccc(C)c1C | -16% | -21% | 32 | -23% | 12% | .
CCCC(=O)n1nc(-c2ccco2)nc1NCc1ccccc1Cl | -1% | 3% | 2 | 21% | -3% | .
COc1ccc(OCC(=O)NCC(c2ccc(Cl)cc2)N2CCCCC2)cc1 (centres undefined) | ? | -13% | -15 | -9% | -8% | .
COc1cccc(NC(=O)C2CCCN(c3nnc(-n4c(C)ccc4C)s3)C2)c1 (centres undefined) | -9% | -7% | -16 | 12% | -26% | .
Cc1ccc2nc(N3CCN(C(=O)C4CC4)CC3)sc2c1 | 4% | 44% | -5 | ? | 1% | .
Cc1ccc(CN(C)c2ncnc3ccc(-c4ccc(C(=O)O)o4)cc23)o1 | 2% | . | . | . | . | . | CLK4 inh-1=0.52µM*

From PubChem
